In the supplement of paper PMC13380429 one finds morphology score and SARS-CoV-2 infection rate data, which are given here for 25 molecules.

In test [1] the test system is Vero E6 infected with SARS-CoV-2. Nature of the test: morphology score (similarity to uninfected cells); higher = more like uninfected cells. The note with it: 24 h.
For test [2] the test system is unchanged. Nature of the test: SARS-CoV-2 infection rate relative to infected DMSO; higher = more infection, active = 60 or less. The note with it: 24 h.

Take `C=C1C(=O)O[C@@H]2/C=C(\C)CC/C=C(\C)CC[C@@H]12` [costunolide] (10 µM): the morphology score in test [1] was 0.222. Moreover, the SARS-CoV-2 infection rate in test [2] was 78.5% (inactive).

For the molecule `C[C@@H]1NC(=O)[C@@H]2CCCN2C(=O)[C@H](CC(N)=O)NC(=O)[C@@H]2CSSC[C@H](N)C(=O)N[C@H]3CSSC[C@H](NC1=O)C(=O)N[C@@H]([C@@H](C)O)C(=O)NCC(=O)N[C@H](C(=O)N[C@@H](Cc1ccc(O)cc1)C(=O)O)CSSC[C@H](NC(=O)[C@H](Cc1ccc(O)cc1)NC(=O)[C@H](CCC(=O)O)NC3=O)C(=O)N2` [linaclotide] (10 µM), in test [1], the morphology score was 0.0259. The SARS-CoV-2 infection rate in test [2] was 106% (inactive).

Molecule `CN(C)C(=O)COC(=O)Cc1ccc(OC(=O)c2ccc(NC(=N)N)cc2)cc1` [camostat-mesilate] (10 µM) showed a morphology score in test [1] of 0.0997. For the same molecule, in test [2], the SARS-CoV-2 infection rate was 114% (inactive).

For the molecule `CC(O)(CS(=O)(=O)c1ccc(F)cc1)C(=O)Nc1ccc(C#N)c(C(F)(F)F)c1` (stereo not given) [bicalutamide] (10 µM), in test [1], the morphology score is -0.00454. In addition, in test [2], the SARS-CoV-2 infection rate was 114% (inactive).

For the molecule `CCCNC(C)(C)COC(=O)c1ccccc1` [meprylcaine] (10 µM), the morphology score in test [1] came to 0.0721. In addition, the SARS-CoV-2 infection rate in test [2] is 102% (inactive).

`COc1ccc2[nH]c(I)c(CCNC(C)=O)c2c1` [2-iodomelatonin] (10 µM) showed a morphology score in test [1] of 0.0455. In addition, the SARS-CoV-2 infection rate in test [2] was 88% (inactive).

As for `CN1C2C=C(c3sccc3Br)CC1CC2` (stereo not given) (10 µM), the morphology score in test [1] is 0.427. In test [2], the SARS-CoV-2 infection rate was 69.5% (inactive).

Turning to `OC(c1cc(C(F)(F)F)nc2c(C(F)(F)F)cccc12)C1CCCCN1` (stereo not given) [mefloquine] (0.833333 µM), the morphology score in test [1] is -0.113. For the same molecule, the SARS-CoV-2 infection rate in test [2] is 112% (inactive).

On to `O=C(Oc1ccc([N+](=O)[O-])cc1)N1CCN(Cc2cccc(Oc3ccccc3)c2)CC1` (10 µM), for which the morphology score in test [1] came to 0.162. The SARS-CoV-2 infection rate in test [2] is 95.5% (inactive).

`COC(=O)c1ccc2c(c1)nc(NC(=O)c1ccccc1)n2CCCc1ccccc1` (10 µM) returned a morphology score in test [1] of 0.0334. In test [2], the SARS-CoV-2 infection rate is 94.5% (inactive).

With `COc1cc(NS(=O)(=O)c2ccc(N)cc2)ncn1` [sulfamonomethoxine] (10 µM), the morphology score in test [1] was found to be 0.102. Besides, the SARS-CoV-2 infection rate in test [2] is 89.5% (inactive).

Turning to `CC(C)(CCCCCC(O)CCCCCC(C)(C)C(=O)O)C(=O)O` [bempedoic-acid] (10 µM), the morphology score in test [1] amounted to 0.0218. The SARS-CoV-2 infection rate in test [2] was 110% (inactive).

As for `Oc1ccc2c3c1O[C@H]1c4[nH]c5c(c4C[C@@]4(O)[C@@H](C2)N(CC2CC2)CC[C@]314)C[C@@]1(O)[C@H]2Cc3ccc(O)c4c3[C@@]1(CCN2CC1CC1)[C@H]5O4` [nor-binaltorphimine] (10 µM), in test [1], the morphology score was -0.0703. In addition, the SARS-CoV-2 infection rate in test [2] was 114% (inactive).

In the case of `O=C(Nc1ccncc1)C(=O)c1cn(Cc2ccc(Cl)cc2)c2ccccc12` [indibulin] (0.833333 µM), the morphology score in test [1] is -0.246. Moreover, in test [2], the SARS-CoV-2 infection rate was 124% (inactive).

For `Cc1ccc(S(=O)(=O)NC(=O)NN2CCCCCC2)cc1` [tolazamide] (10 µM), the morphology score in test [1] is 0.103. For the same molecule, in test [2], the SARS-CoV-2 infection rate is 100% (inactive).

Molecule `Nc1n[nH]c2nc3ccccc3nc12` [CDK1-5-inhibitor] (10 µM) gave a morphology score in test [1] of -0.113. In test [2], the SARS-CoV-2 infection rate was 112% (inactive).

As to `Oc1ccc2c3c1O[C@H]1c4[nH]c5ccccc5c4C[C@@]4(O)[C@@H](C2)N(CC2CC2)CC[C@]314` [naltrindole] (10 µM), the morphology score in test [1] was -0.0968. In addition, the SARS-CoV-2 infection rate in test [2] is 106% (inactive).

In the case of `CCCCOc1ccc(C(=O)Nc2ccc(F)cc2F)cc1` (10 µM), in test [1], the morphology score stood at 0.18. Also, in test [2], the SARS-CoV-2 infection rate was 106% (inactive).

In test [1], `O=C(O)COc1cccc(CN(Cc2ccc(-n3cccn3)cc2)S(=O)(=O)c2cccnc2)c1` [taprenepag] (10 µM) yielded a morphology score of -0.0257. Also, in test [2], the SARS-CoV-2 infection rate is 100% (inactive).

The molecule `CO/N=C(\C(=O)N[C@@H]1C(=O)N2C(C(=O)[O-])=C(C[N+]3(C)CCCC3)CS[C@H]12)c1csc(N)n1` [cefepime] (10 µM) returned a morphology score in test [1] of 0.0622. For the same molecule, in test [2], the SARS-CoV-2 infection rate was 114% (inactive).

In test [1], `C#Cc1cncc([C@@H]2CCCN2C)c1` [altinicline] (10 µM) displayed a morphology score of 0.0585. The SARS-CoV-2 infection rate in test [2] was 98.5% (inactive).

With `CN(C)CCOc1ccc(/C(=C(/CCCl)c2ccccc2)c2ccccc2)cc1` [toremifene] (0.833333 µM), the morphology score in test [1] was -0.0544. Moreover, the SARS-CoV-2 infection rate in test [2] is 112% (inactive).

`COC(=O)C1=C(C)NC(C)=C(C(=O)OCC(C)C)C1c1ccccc1[N+](=O)[O-]` (stereo not given) [nisoldipine] (0.833333 µM): the morphology score in test [1] is -0.0369. Besides, the SARS-CoV-2 infection rate in test [2] is 112% (inactive).

In test [1], `CC(C)(O)CC(=O)NCCn1ccc2ncnc(Nc3ccc(Oc4cccc(C(F)(F)F)c4)c(Cl)c3)c21` (10 µM) gave a morphology score of -0.138. Moreover, in test [2], the SARS-CoV-2 infection rate is 114% (inactive).

`Cc1ccc(S(N)(=O)=O)cc1` [para-toluenesulfonamide] (10 µM) gave a morphology score in test [1] of -0.0434. The SARS-CoV-2 infection rate in test [2] is 106% (inactive).
